Bioassay records as filed in PubChem BioAssay.
Only some compounds are listed: those with a hit (about 7% of all), similar ones and a draw of the others.
ADAM10 inh: inhibits human ADAM10 | inhibition, % at 7 µM | O14672 | AID 720582 | 370,000 compounds, 0.62% hits | recombinant ADAM10, EDANS/DABCYL FRET peptide cleavage, 3 h;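 active = inhibition above a per-campaign cutoff equal to the mean of compounds falling between control-based bounds plus 3 SD, cut at about 20% in these data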;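 also: 0% = DMSO wells while the 100% control is not disclosed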
Target sequence (O14672 214-748 limits assumed): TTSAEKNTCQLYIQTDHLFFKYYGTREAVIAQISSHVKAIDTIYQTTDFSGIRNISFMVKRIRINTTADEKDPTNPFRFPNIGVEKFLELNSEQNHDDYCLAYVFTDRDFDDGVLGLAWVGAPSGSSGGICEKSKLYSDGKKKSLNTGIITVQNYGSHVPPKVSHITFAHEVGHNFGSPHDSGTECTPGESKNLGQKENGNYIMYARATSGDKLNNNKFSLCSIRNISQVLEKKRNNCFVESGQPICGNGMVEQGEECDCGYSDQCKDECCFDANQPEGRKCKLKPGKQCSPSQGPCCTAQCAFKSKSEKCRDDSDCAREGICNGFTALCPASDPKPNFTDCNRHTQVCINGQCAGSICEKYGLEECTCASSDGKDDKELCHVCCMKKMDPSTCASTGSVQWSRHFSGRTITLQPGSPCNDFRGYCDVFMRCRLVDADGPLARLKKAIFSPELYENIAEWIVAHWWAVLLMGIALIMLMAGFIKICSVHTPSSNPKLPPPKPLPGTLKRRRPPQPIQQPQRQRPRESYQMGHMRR
GRIN3A LBD mod: modulators (binders) of human NR3A ligand-binding domain; NR3A LBD differential scanning fluorimetry, Tm shift; 0% = protein alone, 100% = glycine-bound protein; Tm shift relative to glycine control, % at 25 µM; 340,000 compounds, 2.5% hits;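 active = melting temperature shift of at least 10% of the positive control shift, at one fixed dose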
rCAG RNA binder: r(CAG) repeat RNA binding | TO-PRO-1 dye displacement fluorescence | inhibition, % at 3 µM | 370,000 compounds, 1.3% hits;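 active = inhibition above the plate cutoff, the mean of all test compounds on that plate plus 3 SD, cut at about 35% in these data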;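 also: 0% = DMSO alone and 100% = 100 µM mitoxantrone as full dye displacement; higher means more dye released from RNA so lower well fluorescence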
AHR act: activates the human aryl hydrocarbon receptor. P35869. 320,000 compounds, 2.5% hits. activation, % at 5 µM. AHR-responsive luciferase reporter cells, luminescence; in the data active = activation above about 47%;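 also: 0% = vehicle wells and 100% = reference agonist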
ADAM17 inh: ADAM17 inhibition, QFRET primary screen; AID 720648; inhibition, % at 6.95 µM; P78536; recombinant ADAM17, EDANS/DABCYL FRET peptide cleavage; 370,000 compounds, 0.83% hits;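 active = inhibition above the mean of compounds lying between control limits plus 3 SD, set per campaign, cut at about 8.5% in these data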;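 also: 0% = DMSO-only wells as the low control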
KLK7 zymogen act: proKLK7 (human) activation, primary screen. 370,000 compounds, 0.9% hits. activation, % at 7 µM. P49862. purified proKLK7, EDANS-DABCYL substrate fluorescence; 100% is mature enzyme control, 0% vehicle;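 active = activation above the mean of all tested compounds plus 3 SD, computed per campaign excluding outliers beyond control limits, cut at about 13% in these data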
rCAG bind conf: r(CAG) RNA repeat binding, confirmation; TO-PRO-1 dye displacement fluorescence; AID 652065; shares compounds with rCAG RNA binder; inhibition, % at 3 µM; 4,300 compounds, 70% hits;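 active = inhibition above a per-plate cutoff, the mean inhibition of sample wells plus 3 SD, cut at about 35% in these data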;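 also: loss of TO-PRO-1 fluorescence as compound displaces dye from 1x1 AA loop RNA; 0% = DMSO only wells and 100% = 100 µM mitoxantrone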
dCAG dye counter: disrupts DNA CAG TO-PRO-1 complex, flagging rCAG hits. AID 652068. shares compounds with rCAG RNA binder. inhibition, % at 3 µM. d(CAG) DNA oligo TO-PRO-1 dye displacement, fluorescence. 4,300 compounds, 94% hits;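 active = inhibition above its plate's cutoff, the mean test-well inhibition plus 3 SD, cut at about 4.8% in these data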;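 also: 0% = DNA dye mix with DMSO and 100% = 100 µM mitoxantrone; hits displace the dye from DNA and so lower well fluorescence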
Starred values were filed as active, the others as inactive.

What do the screens show for `O=S(=O)(O)c1cc(Cl)cc(N=Nc2ccc(O)cc2O)c1O`?
ADAM10 inh: 8; GRIN3A LBD mod: 4; rCAG RNA binder: 91*; ADAM17 inh: 4; KLK7 zymogen act: 1; rCAG bind conf: 67*; dCAG dye counter: 31*

What do the screens show for `O=C(N/N=C/C(Cl)=C/c1ccc([N+](=O)[O-])cc1)C(=O)Nc1ccccc1C(=O)O`?
ADAM10 inh: -8; GRIN3A LBD mod: -1; rCAG RNA binder: 52*; AHR act: 6; ADAM17 inh: -5; KLK7 zymogen act: 0; rCAG bind conf: 46*; dCAG dye counter: 19*

How did O=C1CCCC2=C1C(c1cn(-c3ccccc3)nc1-c1cccs1)c1c([nH]c(=O)[nH]c1=O)N2 (stereo not given) do in these assays?
ADAM10 inh: -11; GRIN3A LBD mod: -2; rCAG RNA binder: 39*; AHR act: 1; ADAM17 inh: -4; KLK7 zymogen act: 0; rCAG bind conf: 27; dCAG dye counter: 15*

Results for N#Cc1c(-c2ccc(F)cc2)cc(-c2cccs2)nc1SCC(=O)O ?
ADAM10 inh: -188; GRIN3A LBD mod: -4; rCAG RNA binder: 56*; AHR act: 1; ADAM17 inh: -89; KLK7 zymogen act: 1; rCAG bind conf: 45*; dCAG dye counter: 14*

Results for CC(C)c1ccc2[nH]c(O)c(N=NC(=O)c3cccc(S(=O)(=O)Nc4ccccc4Cl)c3)c2c1 ?
ADAM10 inh: 2; GRIN3A LBD mod: 7; rCAG RNA binder: 6; AHR act: 4; ADAM17 inh: 2; KLK7 zymogen act: 0

Results for O=C(O)c1cccc(NC(=O)c2ccc(Cl)c(S(=O)(=O)N3CCCCCC3)c2)c1 ?
ADAM10 inh: 1; GRIN3A LBD mod: 0; rCAG RNA binder: 35*; AHR act: 5; ADAM17 inh: -2; KLK7 zymogen act: 0; rCAG bind conf: 32; dCAG dye counter: 5.4*

How did Cc1nc2c(C(=O)NCCC(C)C)c[nH]n2c(=O)c1Cl do in these assays?
ADAM10 inh: -15; GRIN3A LBD mod: -28; rCAG RNA binder: 37*; AHR act: 1; ADAM17 inh: -4; KLK7 zymogen act: 0; rCAG bind conf: 36*; dCAG dye counter: 8.2*

How did COC(=O)/C=C1\OC(C)c2ccccc21 (stereo not given) do in these assays?
ADAM10 inh: -1; rCAG RNA binder: 4; ADAM17 inh: 0; KLK7 zymogen act: 0

What do the screens show for `O=C(Nc1ccc(S(=O)(=O)Nc2cnc3ccccc3n2)cc1)c1cc(F)c(F)cc1Cl`?
ADAM10 inh: -59; GRIN3A LBD mod: -3; rCAG RNA binder: 40*; AHR act: 0; ADAM17 inh: -20; KLK7 zymogen act: 0; rCAG bind conf: 28; dCAG dye counter: 4

What do the screens show for `COc1ccccc1CNC(=O)c1c(N)n(CCCN2CCOCC2)c2nc3ccccc3nc12`?
ADAM10 inh: inactive; GRIN3A LBD mod: -2; rCAG RNA binder: 9; ADAM17 inh: -418; KLK7 zymogen act: -30

How did COC(=O)CC#C[C@H](C)[C@@H](NS(C)(=O)=O)C1CCCCC1 do in these assays?
ADAM10 inh: -4; rCAG RNA binder: 6; ADAM17 inh: -2; KLK7 zymogen act: 1

What do the screens show for `Cc1nc(N)sc1-c1csc(Nc2cccc(C(=O)O)c2)n1`?
ADAM10 inh: -14; GRIN3A LBD mod: 1; rCAG RNA binder: 15; ADAM17 inh: -5; KLK7 zymogen act: 0

What do the screens show for `COc1cc(NS(=O)(=O)c2ccc(NC(=O)COc3ccccc3Cl)cc2)nc(OC)n1`?
ADAM10 inh: 3; GRIN3A LBD mod: 2; rCAG RNA binder: 65*; AHR act: -2; ADAM17 inh: 1; KLK7 zymogen act: 0; rCAG bind conf: 38*; dCAG dye counter: 12*

Results for O=C(N/N=C/c1ccco1)/C(=C/c1cccc([N+](=O)[O-])c1)NC(=O)c1ccccc1 ?
ADAM10 inh: -10; GRIN3A LBD mod: -1; rCAG RNA binder: 13; AHR act: 4; ADAM17 inh: 0; KLK7 zymogen act: 0

Results for O=C(O)COc1ccccc1/C=N/NC(=O)CSc1nc2ccccc2n1Cc1ccc(Cl)cc1 ?
ADAM10 inh: 6; GRIN3A LBD mod: -2; rCAG RNA binder: 60*; AHR act: 4; ADAM17 inh: -1; KLK7 zymogen act: 1; rCAG bind conf: 76*; dCAG dye counter: 35*

How did Cc1ccc(Cl)cc1NC(=O)CCC(=O)NCc1ccco1 do in these assays?
ADAM10 inh: 7; GRIN3A LBD mod: 1; rCAG RNA binder: -3; AHR act: 1; ADAM17 inh: 0; KLK7 zymogen act: 1

What do the screens show for `COc1cc2c(cc1OC)CN(CC(=O)Nc1ccccc1C(=O)NCc1ccccc1)CC2`?
ADAM10 inh: 1; GRIN3A LBD mod: -1; rCAG RNA binder: -4; AHR act: 4; ADAM17 inh: -2; KLK7 zymogen act: 2

How did COC(=O)c1cccc(NC(=S)Nc2ccccc2Cl)c1 do in these assays?
ADAM10 inh: -1; GRIN3A LBD mod: -1; rCAG RNA binder: 0; AHR act: -1; ADAM17 inh: -1; KLK7 zymogen act: 0

How did Cc1nc(CSc2ccc(Cl)cc2)cc(NCc2ccccc2)n1 do in these assays?
ADAM10 inh: 8; GRIN3A LBD mod: -20; rCAG RNA binder: -5; AHR act: -1; ADAM17 inh: 6; KLK7 zymogen act: -1

How did C/C(=N/NC(=O)c1ccco1)c1cccc(NC(=O)c2ccc(C)o2)c1 do in these assays?
ADAM10 inh: 9; GRIN3A LBD mod: -8; rCAG RNA binder: 0; AHR act: 9; ADAM17 inh: -2; KLK7 zymogen act: 0

Results for COc1ccc(S[C@]2(C(=O)N3CCOCC3)CC(=O)N(C(=O)/C=C/c3ccccc3)[C@@H]2c2ccc(OC)cc2)cc1 ?
ADAM10 inh: 6; rCAG RNA binder: 10; ADAM17 inh: 2; KLK7 zymogen act: 0

How did Cc1cc2nc(-c3ccc(F)cc3)c(Cc3cccc(Cl)c3)n2c(C)c1Br do in these assays?
ADAM10 inh: -5; rCAG RNA binder: 61*; ADAM17 inh: -3; KLK7 zymogen act: 0; rCAG bind conf: 29; dCAG dye counter: 8.4*

What do the screens show for `CC1CN(S(=O)(=O)c2ccccc2)C(C)N1C(=O)N1CCOCC1` (stereo not given)?
ADAM10 inh: 0; GRIN3A LBD mod: -2; rCAG RNA binder: 1; AHR act: 1; ADAM17 inh: 1; KLK7 zymogen act: 1

What do the screens show for `Cc1cccc(C(=O)NC(C(=O)Nc2ccc(S(=O)(=O)Nc3nccs3)cc2)C(C)C)c1` (stereo not given)?
ADAM10 inh: -9; GRIN3A LBD mod: -7; rCAG RNA binder: 42*; ADAM17 inh: 2; KLK7 zymogen act: 0; rCAG bind conf: 35*; dCAG dye counter: 13*

Results for Cc1nc(C(=O)Nc2ccccc2)sc1C(=O)Nc1ccccc1 ?
ADAM10 inh: 11; GRIN3A LBD mod: 6; rCAG RNA binder: 3; AHR act: 2; ADAM17 inh: 2; KLK7 zymogen act: 1

What do the screens show for `O=C(Cc1ccc(Cl)cc1)Nc1ccc(S(=O)(=O)Nc2cnc3ccccc3n2)cc1`?
ADAM10 inh: -52; GRIN3A LBD mod: 10*; rCAG RNA binder: 63*; AHR act: 1; ADAM17 inh: -19; KLK7 zymogen act: 1; rCAG bind conf: 59*; dCAG dye counter: 23*
